High-throughput results: PubChem, Johns Hopkins Ion Channel Center
KCNQ2 enhance – enhances the rat KCNQ2 potassium channel. O88943. CHO-K1 KCNQ2, FluxOR thallium flux fluorescence; stronger effect = higher value. B-score at 10 µM. 310,000 tested, 0.54% active;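 active means fluorescence ratio B-score at least 3 SD of library B-scores, with initial fluorescence B-score within 3 of them, cut at about 5.3 in these data; same plate scores as AID 2156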;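 further: B-score of peak minus minimum over baseline fluorescence ratio after K+ and Tl+ stimulus; positive B-score means potentiation of KCNQ2 with more thallium influx and brighter signal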
Target sequence (O88943 whole entry, looked up): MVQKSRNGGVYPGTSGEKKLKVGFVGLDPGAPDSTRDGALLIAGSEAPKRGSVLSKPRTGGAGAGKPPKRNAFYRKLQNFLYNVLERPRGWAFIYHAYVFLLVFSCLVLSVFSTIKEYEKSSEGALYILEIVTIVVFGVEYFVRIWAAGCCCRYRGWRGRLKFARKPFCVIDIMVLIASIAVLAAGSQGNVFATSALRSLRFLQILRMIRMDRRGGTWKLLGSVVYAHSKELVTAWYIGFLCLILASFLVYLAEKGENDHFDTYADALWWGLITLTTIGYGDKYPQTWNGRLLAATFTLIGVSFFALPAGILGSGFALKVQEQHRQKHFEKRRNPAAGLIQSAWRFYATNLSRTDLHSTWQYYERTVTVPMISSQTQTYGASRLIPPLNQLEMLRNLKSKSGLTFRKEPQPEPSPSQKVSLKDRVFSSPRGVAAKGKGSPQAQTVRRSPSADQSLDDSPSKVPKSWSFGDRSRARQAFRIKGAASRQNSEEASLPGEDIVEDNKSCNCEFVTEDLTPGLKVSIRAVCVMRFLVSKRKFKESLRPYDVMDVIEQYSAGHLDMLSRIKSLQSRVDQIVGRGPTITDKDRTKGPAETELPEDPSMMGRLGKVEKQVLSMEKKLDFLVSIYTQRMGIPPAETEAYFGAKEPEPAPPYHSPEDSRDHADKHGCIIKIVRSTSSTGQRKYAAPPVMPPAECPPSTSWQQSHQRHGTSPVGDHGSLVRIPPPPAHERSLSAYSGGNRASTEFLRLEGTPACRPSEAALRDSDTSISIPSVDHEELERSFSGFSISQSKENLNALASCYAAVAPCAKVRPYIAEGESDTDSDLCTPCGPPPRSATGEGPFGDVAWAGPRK
KCNQ2 inh – KCNQ2 (rat) channel inhibition. O88943. CHO-K1 KCNQ2, FluxOR thallium flux, 20 min; stronger effect = lower value. B-score at 10 µM. 310,000 tested, 1.1% active;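 active means fluorescence ratio B-score at most minus 3 library SDs, with starting brightness B-score within 2 library SDs, cut at about -5.5 in these data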
Of the large screens only hits and unclear results are named; the others gave an inactive call; ! = a repeat was not active. Most compounds without a hit are left out; they make up all but 1.6% or so of the library.

Cc1ccccc1NC(=O)/C=C/c1ccc([N+](=O)[O-])s1	KCNQ2 inh -5.7
CC(=O)c1cnc2c(-c3ccc(Cl)cc3)c(C)nn2c1C	KCNQ2 inh -5.75
CCN(CC(=O)NCc1ccc(F)cc1)C(=O)c1oc2ccccc2c1C	none (no result: KCNQ2 enhance)
CCOC(=O)/C(C#N)=C/c1cc2ccccc2nc1N1CCCCC1	KCNQ2 inh -6.5
COc1cc2c(cc1OC)C(c1ccc(-c3ccccc3Cl)o1)=NCC2	KCNQ2 inh -8.3
CC(C)NC(=O)C(c1ccc(F)cc1)N(C(=O)CCC(=O)Nc1ccccn1)c1cccc(F)c1 (centres undefined)	none (no result: KCNQ2 enhance)
C=CCn1c(SCC(=O)c2cccs2)nc2sc(C)c(C)c2c1=O	none (no result: KCNQ2 enhance)
CC1CCc2sc(C(=O)NC(C)C3CCCO3)cc2C1 (centres undefined)	KCNQ2 inh -6.1
O=C(CSCc1ccc(Br)cc1)NCCc1ccccc1	KCNQ2 inh -5.54
COc1ccc(-c2csc(N(Cc3ccco3)C(=O)c3cccs3)n2)cc1	KCNQ2 inh -6
CC(=O)n1cc(Nc2ccc([N+](=O)[O-])cc2)c2ccccc21	none
Cc1nc2c(cc1NC(=O)C(C)(C)C)nc(C)n2Cc1ccccc1	KCNQ2 enhance 7.3
O=C(Nc1ccccc1Br)c1cccc2ccccc12	none (no result: KCNQ2 enhance)
O=C(c1ccco1)N(Cc1ccc(Cl)cc1)Cc1ccco1	none (no result: KCNQ2 enhance)
Cc1cccc2c1-c1sc(C(=O)N3CCCCC3)cc1CO2	none (no result: KCNQ2 enhance)
N=c1n(CCN2CCCC2)c2ccccc2n1CC(O)c1ccco1 (centres undefined)	none
O=C(CCc1ccc(CCC(=O)c2cccs2)s1)c1cccs1	KCNQ2 inh -6.77
CCN1C(c2ccccc2)C(C)C(=O)C(C)C1c1ccccc1 (centres undefined)	KCNQ2 inh -8.45
Cn1c(-c2ccccc2)cnc1NCc1ccc(-c2ccccc2)cc1	none (no result: KCNQ2 enhance)
CC(Sc1nnc2ccccn12)C(=O)NCc1ccc2c(c1)OCO2 (centres undefined)	none (no result: KCNQ2 enhance)
N=c1oc2ccc3ccccc3c2cc1C(N)=S	none
Cc1oc2c(cc(NS(=O)(=O)c3ccc(C(C)C)cc3)c3ccccc32)c1C(=O)O	KCNQ2 inh -5.83
CCOC(=O)c1cnc2c(OC)cccc2c1N1CC(C)CC(C)C1 (centres undefined)	none
Oc1ccc(N=Nc2ccc(Br)cc2)c(O)c1	none
O=S(=O)(N/N=C/c1ccc(Cl)cc1)c1ccc(Cc2ncc(C(F)(F)F)cc2Cl)s1	KCNQ2 inh -6.2
Cc1ccccc1OCC(=O)NNC(=O)C1CCN(c2ncnc3sc(C)c(C)c23)CC1	none (no result: KCNQ2 enhance)
COc1ccc(-c2noc(-c3ccccc3F)n2)cc1	none
Cc1cc(C)c(C#N)c(SCC(=O)c2cc(C)n(CCc3ccccc3)c2C)n1	KCNQ2 inh -6.4
CN(C)S(=O)(=O)c1ccc(C(=O)NCCC(=O)N2CCCC2)cc1	none
CCn1ccnc1CN(C)Cc1cn(-c2cc(C)ccc2C)nc1-c1ccccc1	KCNQ2 inh -8.2
COc1ccc(C(=O)Nc2ccccc2N2CCOCC2)cc1Br	KCNQ2 inh -6.29
COc1cc(OC)cc(C(=O)Nc2nnc(SCC(=O)NCc3ccco3)s2)c1	none
CCOC(=O)C1=C(c2ccccc2)N(C)C(=O)NC1c1ccc(OC(F)F)c(OC)c1 (centres undefined)	KCNQ2 inh -5.56
CCc1cccc(CC)c1NC(=O)c1cccc(NC(=O)c2ccccc2)c1	none (no result: KCNQ2 enhance)
COc1ccccc1NC(=O)c1ccc2c(c1)N(CC(=O)NC(C)(C)C)C(=O)C(C)(C)O2	none (no result: KCNQ2 enhance)
Cc1sc2nc(CSc3ccccc3)nc(N3CCOCC3)c2c1C	KCNQ2 inh -5.9
CCNC(=S)Nn1cnc2ccccc21	none
Cc1ccc(CSc2nc3ccsc3c(=O)n2Cc2ccccn2)cc1	KCNQ2 inh -6.2
Cc1cc(C(=O)Nc2cccc3ccccc23)c(C)o1	none
CCn1nnc2sc3c(c2c1=O)CCC(C)C3 (centres undefined)	none (no result: KCNQ2 enhance)
CCNC(=O)c1ccccc1SCC(=O)Nc1ccc(F)cc1	none
O=C(Nc1ccccc1N1CCN(C(=O)c2ccccc2)CC1)c1ccc(Cl)cc1	none (no result: KCNQ2 enhance)
N=c1c2c(ncn1Cc1ccco1)Oc1ccc3ccccc3c1C2c1ccccc1 (centres undefined)	none
COc1ccc(NC(=O)c2csc3c2CCCC3)cc1	none (no result: KCNQ2 enhance)
O=C(NC(=S)Nc1cccnc1)c1ccccc1	none
CCOc1ccc(S(=O)(=O)N(CC(=O)N2CCC(C(N)=O)CC2)c2ccc(F)cc2)cc1	none (no result: KCNQ2 enhance)
CC(C)(C)n1nc2c(c1NC(=O)Cc1cccs1)CSC2	KCNQ2 enhance 9.52
Cc1cc(C)cc(NC(=O)/C=C/c2ccc([N+](=O)[O-])s2)c1	none (no result: KCNQ2 enhance)
COc1ccccc1CNC(=O)COc1ccccc1C	none (no result: KCNQ2 enhance)
COc1ccccc1N1CCN(C(=O)c2ccc3[nH]c(C)c(C)c3c2)CC1	none (no result: KCNQ2 enhance)
CCCc1cc(C(=O)Nc2ccc(C(=O)c3ccc(C)cc3)cc2)n(C)n1	none
Cc1ccc(N(CCCCN2C(=O)c3ccccc3C2=O)C(=O)c2ccc(Cl)s2)cc1	none (no result: KCNQ2 enhance)
COc1cccc(CNC(=O)C2CCN(S(=O)(=O)c3ccc4c(c3)CC(C)N4C(C)=O)CC2)c1 (centres undefined)	none
